# Hits are enriched below; roughly 2.6% of the tested compounds scored in any of these assays.
# Cruzain Triton – cruzain (T. cruzi) inhibition with detergent. actives 0.43% (n = 200,000). P25779. purified cruzain, Z-FR-AMC fluorescence, 0.01% Triton. Potency, µM, for the others: max response, negative = inhibition, usual class: inhibitors;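 further: plate controls were neutral wells for no effect and buffer without enzyme for full effect; nearly all actives have a fitted effect of over 40% in size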
# Target sequence (P25779 123-467 limits assumed): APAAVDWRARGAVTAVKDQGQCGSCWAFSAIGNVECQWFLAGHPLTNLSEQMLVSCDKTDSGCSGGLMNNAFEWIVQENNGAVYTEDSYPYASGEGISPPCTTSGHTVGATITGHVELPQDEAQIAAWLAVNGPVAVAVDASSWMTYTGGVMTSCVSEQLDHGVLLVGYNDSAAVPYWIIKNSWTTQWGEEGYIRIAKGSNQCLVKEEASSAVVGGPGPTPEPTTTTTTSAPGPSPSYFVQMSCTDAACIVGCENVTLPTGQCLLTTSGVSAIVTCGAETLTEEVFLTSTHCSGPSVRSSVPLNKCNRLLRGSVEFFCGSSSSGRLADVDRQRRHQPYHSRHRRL
#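 Sodium acetate buffer (100 mM, pH 5.5) containing 5 mM DTT and 0.01% Triton X-100 hosted 1.5 nM cruzain and test compound for 15 min at room temperature. Cleavage of 2 uM Z-FR-AMC was then tracked by fluorescence.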
# Cruzain inh noDet – inhibitors of Trypanosoma cruzi cruzain without detergent; P25779; purified cruzain, Z-FR-AMC fluorescence, no detergent; Potency, µM, for inactives: max response, negative = inhibition, actives largely listed as inhibitors; actives 2.3% (n = 200,000); AID 1476;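 further: plate controls were enzyme without inhibitor for no effect and buffer without enzyme for full effect; nearly all actives have a fitted effect of over 40% in size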
#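 Purified cruzain at 1.5 nM, pre-incubated 15 min with compound at room temperature in 100 mM sodium acetate pH 5.5, 5 mM DTT, 0.00005% Triton X-100. Reaction started with 2 uM Z-FR-AMC; AMC fluorescence increase over 60 s gives rate.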
# Active calls of the source: *; ? = inconclusive; ! = not active in a repeat. The call rests on the fitted dose curve; in most records, active means well fitted curve in the direction sought with a large enough effect; inconclusive means small, poorly fitted or top-dose-only effect, or another doubt; inactive means no such curve, though single readings can be large; an effect the other way counts as inactive or inconclusive. Potency means the concentration at half of the fitted maximal effect.
SMILES,Cruzain Triton,Cruzain inh noDet
COc1ccc(-c2ccc(-c3cc(=O)oc4cc(C)cc(C)c34)cc2)cc1,0.1%,?
Cc1cccc(C)c1NC(=O)c1ccc2c(c1)nnn2C1CCCC1,1.1%,-12.7%
O=C(COc1ccc(/C=N/NS(=O)(=O)c2ccccc2)cc1)Nc1cccc(Cl)c1,-5.4%,-14.3%
O=[N+]([O-])c1ccc(N2CCNCC2)cc1NC1CC1,-5.6%,0.5%
CCOc1ccccc1C(=O)NCC(=O)OCC(=O)c1ccc2c(c1)OCCO2,25.1µM*,?
O=C(CNC(=O)c1ccccc1F)OCC(=O)N1CCCCC1,15.8µM*,?
CCN(CC)c1ccc(C(=O)N2CCC(c3c[nH]c4ccccc34)(c3c[nH]c4ccccc34)CC2)cc1,-1.6%,10µM*
O=C(C[C@@H]1C=Cc2ccccc2N1C(=O)c1ccccc1)c1ccccc1,4.2%,0.6%
COc1ccc(-c2nc(C(N)=O)c3[nH]c(=O)n(-c4cccc(Cl)c4)c3n2)cc1OC,2.8%,?
CCCNC(=O)c1c(NC(=O)C2COc3ccccc3O2)sc2c1CCCC2 (configuration not stated),1.7%,20µM*
Cc1ccc(NC(=O)Cc2c(C(=O)O)c(C)cn2C)cc1Cl,-0.6%,-13.4%
CCOc1ccccc1OCCCC(=O)OCC(=O)Nc1cccc(Cl)c1,-6.4%,1.0%
O=C(CSc1nnc(-c2ccc(F)cc2)c2ccccc12)Nc1cccc(Cl)c1,-3.8%,15.8µM*
O=S(=O)(c1ccc(F)cc1)N1CCn2c(nc3ccccc32)C1,17.8µM*,5.01µM*
CCOC(=O)C1CCN(C(=O)Nc2ccc3c(c2)nc(C)n3C)CC1,3.5%,-2.7%
COc1ccc(NS(=O)(=O)c2ccc(O)c(C(=O)OCC(=O)Nc3ccc4c(c3)OCCO4)c2)cc1,-2.8%,7.94µM*
COC(=O)c1scc(-c2ccc(C)cc2)c1S(=O)(=O)Nc1ccc(OC(F)(F)F)cc1,-7.1%,6.8%
COc1ccc(CN2C(=O)N(c3cccc(C)c3)C(=O)C2CC(=O)Nc2ccc(F)cc2)cc1OC (configuration not stated),1.0%,7.5%
CCc1ccc(NC(=O)C(C)OC(=O)c2cccc(S(=O)(=O)N3CCc4ccccc4C3)c2)cc1 (configuration not stated),-1.8%,15.8µM*
CCOC(=O)c1[nH]c2c(c1Cc1ccccc1)C(=O)CC(c1ccc(Cl)cc1)C2 (configuration not stated),-5.4%,?
Cc1ccc(NCc2cccn2-c2nnc(N3CCC(C(=O)NCc4ccccc4C)CC3)s2)cc1,-4.7%,-20.2%
O=[N+]([O-])c1c(Cl)cc(Cl)cc1Cl,-2.5%,-7.3%
COC(=O)C1=C(C)NC(C)=C(C(=O)OC(C)C)[C@H]1c1cccc2nonc12,-3.5%,-5.9%
Cc1cccc(C(C)C)c1NC(=O)COC(=O)c1cccc(S(=O)(=O)N2CCc3ccccc3C2)c1,1.2%,25.1µM*
CC1CCN(S(=O)(=O)c2ccc3c(c2)N(CC(=O)NCC(C)c2ccccc2)C(=O)CO3)CC1 (configuration not stated),-3.9%,1.8%
SMILES,Cruzain Triton,Cruzain inh noDet
CCOc1ccc(CCNC(=O)Cn2c(-c3cccs3)cc3cc(F)ccc32)cc1OCC,-3.5%,15.2%
O=C(Nc1cc(Cl)cc(Cl)c1)c1ccc(F)c(S(=O)(=O)N2CCc3ccccc32)c1,0.9%,15.8µM*
Cc1ccc(C(=O)Nc2nnc(S(=O)(=O)N3c4ccccc4CC3C)s2)cc1 (configuration not stated),-1.8%,0.8%
COc1cccc(/C=N/NC(=O)CSc2ccccc2C)c1O,-7.2%,-5.8%
Cc1cc(C)cc(-n2nnnc2SCC(=O)Nc2nc(-c3ccc(F)cc3)cs2)c1,5.5%,25.1µM*
Cc1ccc2oc(-c3cccc(NC(=S)NC(=O)/C=C/c4ccco4)c3)nc2c1,-7.0%,3.98µM*
O=C(Nc1cccc(Cl)c1)c1c(O)c2c(n(Cc3ccco3)c1=O)CCCC2,-2.3%,7.94µM*
Cc1nn(-c2ccccc2)c(Cl)c1/C=N/Nc1ccc(Cl)c(C(=O)O)c1,-10.0%,-5.3%
CC(NC(=O)c1ccccc1NC(=O)c1nsc2ccccc12)c1ccccc1 (configuration not stated),1.8%,2.8%
Cc1cc(C)cc(NS(=O)(=O)c2ccc(N3CCCCS3(=O)=O)cc2)c1,-6.2%,8.7%
CNC(=O)c1ccc(Nc2nnc(-c3ccc(C)c(S(=O)(=O)NC(C)(C)C)c3)c3ccccc23)cc1,-9.9%,?
Oc1oc(-c2ccccc2)nc1C=Nc1cccc2ccccc12,-5.4%,?
Cn1c(=O)c(-c2cc(F)cc(F)c2)nc2cnc(Nc3ccccc3)nc21,2.5%,?
CCOc1ccc(NC(C)=O)cc1N,1.4%,-6.7%
N#Cc1cccc(NC(=O)CSc2ccccc2)c1,3.2%,-15.6%
Cc1ccc(S(=O)(=O)c2c(Nc3ccc(C)c(C)c3)sc(C(=O)c3ccc4c(c3)OCO4)c2N)cc1,-2.4%,2.51µM*
O=C1OCCN1C(=O)[C@H]1[C@H](c2ccc(F)cc2)C(c2cccc(Cl)c2)=NN1c1ccccc1,-3.9%,20µM*
COC(=O)c1cc(OC)c(OC)cc1N,-2.0%,-23.7%
CCCCn1c(=N)c(S(=O)(=O)c2ccc(Cl)cc2)cc2c(=O)n3cccc(C)c3nc21,-1.2%,-15.5%
O=C(Nc1ccc(-c2cn3ccccc3n2)cc1)c1ccco1,-8.3%,-6.4%
N=C1/C(=C\c2ccc(-c3cc(Cl)cc(Cl)c3)o2)C(=O)N=C2SC=C(c3ccccc3)N12,-3.7%,2.51µM*
CCOc1ccc(CCNC(=O)C2CCN(c3nnc(-n4cccc4)s3)CC2)cc1OCC,-5.4%,13.8%
N#Cc1c(Cl)nc(Cl)c2c1CCN(Cc1ccccc1)C2,-9.1%,-21.8%
COc1ccc(N2CCN(C(=O)c3ccc4c(c3)N(Cc3ccc(F)cc3)C(=O)c3ccccc3S4=O)CC2)cc1 (configuration not stated),0.2%,11.8%
Cc1ccc(C(=O)Nc2ccc(C(=O)/C=C/c3cccs3)cc2)cc1,8.7%,25.1µM*
SMILES,Cruzain Triton,Cruzain inh noDet
CCOc1ccc(C2=Nn3c(nnc3-c3ccccc3)SC2)cc1Cl,1.2%,20µM*
Cc1noc(C)c1-c1nc(Nc2ccc(F)cc2)c2ccccc2n1,-0.1%,?
CCOc1ccc(S(=O)(=O)N(CC(=O)Nc2ccc3c(c2)OCO3)c2ccc(C)cc2)cc1,-7.6%,1.4%
CCOC(=O)c1ccc(N=C2C(=S)N(c3ccc(C(=O)OCC)cc3)C(=N)N2/N=C/c2ccccc2)cc1,-12.3%,12.6µM*
CN(C)S(=O)(=O)c1ccc(C(=O)Nc2c(C(=O)Nc3ccc(F)cc3)oc3ccccc23)cc1,-1.1%,-8.2%
Cc1cc(C)c2c(CC(=O)Nc3nnc(C(C)C)s3)coc2c1,-3.7%,?
O=C(CSc1nc(-c2cccs2)cc(C(F)(F)F)n1)NCc1ccco1,-4.0%,-0.4%
CN(C)c1ccc([C@@H]2[C@@H]([N+](=O)[O-])[C@H]3C=Cc4ccccc4N3[C@H]2C(=O)c2ccc(Cl)cc2)cc1,-5.2%,7.94µM*
O=C(/C=C/c1cccs1)c1ccc(Br)cc1,-4.8%,-3.7%
Cc1ccc(NC(=O)Nc2nnc(N3CCCC3)s2)cc1,-5.1%,23.2%

# Assay outcomes: PubChem BioAssay, National Center for Advancing Translational Sciences (NCATS)
